High-throughput results from PubChem BioAssay.
DT40 TDP1 no CPT = qHTS for Inhibitors of human tyrosyl-DNA phosphodiesterase 1 (TDP1): qHTS in cells in absence of CPT; DT40 Tdp1-/- hTDP1 cells, no CPT, ATP luminescence, 48 h; Potency, µM (highest dose often 46.2 µM), for the others: at the highest dose activity change, negative = growth inhibition, most hits filed as inhibitors; actives 15% (n = 420,000); further: on the % scale 0 is the no-effect control and ±100 the full control effect; nearly all actives have a fitted effect of over 55% in size
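Growth of hTDP1-complemented DT40 Tdp1-knockout cells is measured by ATP luminescence after at least 48 hr compound exposure at 37 °C, with DMSO substituting for the 20 nM CPT used in the parallel screen.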
TDP1 inh = blocks human tyrosyl-DNA phosphodiesterase 1. recombinant TDP1, AlphaScreen DNA substrate cleavage. Q9NUW8. actives 0.28% (n = 350,000). Potency, µM (top dose mostly 130 µM), for the others: top-dose activity change, negative = inhibition, most hits filed as inhibitors; further: on the % scale 0 is the no-effect control and ±100 the full control effect; nearly all actives have a fitted effect of over 40% in size
Target sequence (Q9NUW8 whole entry, looked up): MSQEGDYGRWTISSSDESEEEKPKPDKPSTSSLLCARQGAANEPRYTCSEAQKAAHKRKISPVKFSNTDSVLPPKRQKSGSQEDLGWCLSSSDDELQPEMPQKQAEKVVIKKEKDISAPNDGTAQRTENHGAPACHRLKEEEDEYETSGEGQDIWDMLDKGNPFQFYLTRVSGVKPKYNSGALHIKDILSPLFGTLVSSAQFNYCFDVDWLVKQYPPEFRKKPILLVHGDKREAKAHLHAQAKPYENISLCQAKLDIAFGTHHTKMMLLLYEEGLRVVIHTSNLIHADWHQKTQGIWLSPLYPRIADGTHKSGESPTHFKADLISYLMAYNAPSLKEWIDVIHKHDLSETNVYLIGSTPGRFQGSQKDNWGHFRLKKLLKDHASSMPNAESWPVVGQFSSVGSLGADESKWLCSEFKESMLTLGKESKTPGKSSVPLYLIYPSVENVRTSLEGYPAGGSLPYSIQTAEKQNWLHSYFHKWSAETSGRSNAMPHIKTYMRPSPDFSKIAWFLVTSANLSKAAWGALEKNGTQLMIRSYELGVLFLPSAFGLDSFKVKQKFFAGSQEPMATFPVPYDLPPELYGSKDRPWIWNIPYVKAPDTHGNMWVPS
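E. coli-derived human Tdp1, 1 nM final. Cpd preinc 15 min RT; substrate 15 nM final, 5 min RT; AS bead mix 10 ug/ml final, 10 min RT. Signal loss = tyrosine-FITC cleavage. No-enzyme wells = max signal.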
ClpP mod = qHTS Assay for Activators of ClpP | purified B. subtilis ClpP, FRET peptide cleavage, 20 min | Potency, µM (series often up to 57.5 µM), for inactives: at the highest dose activity change, negative = active | actives 1.9% (n = 340,000) | AID 651965, 2013; active means well fitted falling curve with a large enough effect; inconclusive means small, poorly fitted or top-dose-only effect; inactive means no such curve, though single readings can be large or run the other way; further: the source files actives as falling curves though it sought activators and does not explain the sign; nearly all actives have a fitted effect of over 65% in size
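Buffer: 100 mM Tris/HCl pH8, 100 mM KCl, 0.05% low protease BSA, 2.5% glycerol, 0.01% Tween-20. ClpP 10 microg/mL final; 20 min RT; delta FRET normalized to ADEP and DMSO controls.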
TDP1 cell CPT = DT40-hTDP1 cell growth loss with CPT. Potency, µM (top dose mostly 46.2 µM), for inactives: at the top dose activity change, negative = growth inhibition, actives largely listed as inhibitors. chicken DT40 Tdp1-/-;hTDP1 cells + 20 nM CPT, ATP luminescence, 48 h. actives 12% (n = 420,000). AID 686979; further: on the % scale 0 is the no-effect control and ±100 the full control effect; nearly all actives have a fitted effect of over 55% in size
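Chicken DT40 Tdp1-/- cells complemented with human TDP1, 400 cells/well, exposed to compounds plus 20 nM camptothecin for at least 48 h at 37 C; viability read as ATP content by CellTiter-Glo luminescence.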
Starred values were filed as active, the others as inactive; ? = inconclusive; · = no result given; [ ] = another dose, or the depositor's remark. A selection: hits, their analogues and other compounds. The true share with any hit is near 17%. Unless noted, the call rests on the fitted dose curve; in most records, active means well fitted curve in the direction sought with a large enough effect; inconclusive means small, poorly fitted or top-dose-only effect, or another doubt; inactive means no such curve, though single readings can be large; an effect the other way counts as inactive or inconclusive. Potency means the concentration at half of the fitted maximal effect.

SMILES	DT40 TDP1 no CPT	TDP1 inh	ClpP mod	TDP1 cell CPT
COc1cc2c(cc1OC)C(C)N(Cc1ccc3c(c1)OCO3)CC2 (configuration not stated)	18µM*	1%	-1%	?
Cc1ccccc1NC(=O)CSc1nc(-c2ccccc2)cn1-c1ccccc1F	23µM*	8%	-2%	?
COc1ccccc1NC(=O)c1ccccc1NS(C)(=O)=O	15µM*	2%	-5%	?
O=S(=O)(c1ccc(-c2cc(C(F)(F)F)on2)s1)N1CCN(c2cccc(Cl)c2)CC1	-4%	5%	1%	-4%
Cc1noc(C)c1C(=O)Nc1ccccc1N1CCOCC1	-1%	0%	0%	-22%
Cc1cccc(-c2c3c(=O)n(C)c(=O)n(C)c3cn2-c2ccccc2O)c1	-22%	-3%	?	?
CC(CN1C(C)CCCC1C)OC(=O)c1cccc(Br)c1 (configuration not stated)	-20%	·	·	3%
CC1(Cc2cc(Cl)ccc2C(F)(F)F)C(=O)Nc2cc(F)ccc21 (configuration not stated)	15µM*	·	2%	26µM*
Cc1ccc(CNC(=O)CSC2=Nc3ccccc3N=C(c3ccc(F)cc3)C2)cc1	6%	3%	-1%	-11%
CCN1CCCC1CN(Cc1cc2cc(C)cc(C)c2[nH]c1=O)C(=O)Nc1ccccc1OC (configuration not stated)	21µM*	-2%	-16%	13µM*
COc1ccc(Nc2nc(NC(C)(C)C)nc(N3CCCC3)n2)c(OC)c1	16µM*	11%	-10%	23µM*
CC(=O)c1cccc(NC(=O)/C=C/c2ccc(S(=O)(=O)N3CCOCC3)cc2)c1	18µM*	1%	0%	?
Cc1nc(NCCO)c(C#N)c2c1COC(C)(C)C2	-7%	3%	22µM*	-12%
Cc1ccccc1CN1CCN(CC(=O)NCc2ccccc2Cl)C1=O	-21%	8%	-2%	1%
CCOC(=O)CNC(=O)CSc1nc2nc(C)c(Br)cc2[nH]1	-24%	4%	-1%	-13%
CN1CCc2c(sc3ncn4nc(-c5ccccc5O)nc4c23)C1	·	10%	·	·
CCOc1ccc(NC(=O)NCCN2CCN(c3cc(Cl)ccc3C)CC2)cc1	?	8%	0%	21µM*
CCn1c(SCc2nc3ccccc3c(=O)[nH]2)nc2ccccc21	21µM*	1%	·	?
CCCc1nc2ccccc2n1CCOc1ccccc1	?	-3%	-1%	?
CNS(=O)(=O)c1cc(NC(=O)c2cnc(SC)n2-c2ccccc2)ccc1C	15µM*	0%	·	?
COc1ccccc1CCn1c(=O)c(-c2ccc(F)cc2)nc2cncnc21	0%	·	·	8%
COc1ccc(Nc2cc(C)c3cc(NC(=O)COc4cccc(C)c4)ccc3n2)cc1	15µM*	9%	?	16µM*
CC1CCCCCCC1OC(=O)c1ccccc1C(=O)O (configuration not stated)	-22%	·	2%	-2%
COc1cc(OC)c(Cl)cc1N	16µM*	6%	0%	?
CN(Cc1ccccc1)S(=O)(=O)c1ccc2[nH]c3c(c2c1)CCCCC3	16µM*	-4%	?	?
SMILES	DT40 TDP1 no CPT	TDP1 inh	ClpP mod	TDP1 cell CPT
CCOC(=O)c1nnn(CC(=O)N2N=C(c3cccc4ccccc34)CC2c2ccccc2)c1C(=O)OCC (configuration not stated)	21µM*	-3%	11µM*	?
COCCn1c(=O)c(-c2cccs2)nc2cnc(Nc3ccccc3)nc21	-3%	·	·	1%
CC1(C(=O)NCc2cccc3ccccc23)CCN1Cc1ccc2ccccc2c1 (configuration not stated)	18µM*	·	-21%	18µM*
COC(=O)C1CCN(Cc2c(C(=O)N3C[C@@H](C)O[C@@H](C)C3)nc3ccc(Cl)cn23)CC1	3%	5%	-3%	11%
C#Cc1ccc(NC(=O)C2(C)CCN2C(=O)C/C=C/c2ccccc2)cc1 (configuration not stated)	9.2µM*	·	-2%	16µM*
CC(=O)c1ccc(C(=O)N(CCCN(C)C)c2nc3c(C)c(C)ccc3s2)cc1	23µM*	6%	0%	18µM*
O=C(CN1CCc2cc3c(cc2C1)OCCCO3)Nc1c(F)cccc1F	?	6%	-16%	23µM*
Cc1onc(-c2ccccc2)c1C(=O)OCC(=O)NC(C)c1ccc(Cl)cc1 (configuration not stated)	-24%	-1%	1%	?
COc1ccc(F)c(CN2CCOc3ccc(CN4CCCCC4CO)cc3C2)c1 (configuration not stated)	-19%	·	·	-1%[9.04 µM]
CCCn1ccc2c(OCC(=O)Nc3ccc(F)cc3F)cccc2c1=O	?	0%	-17%	16µM*
COc1ccc(-c2cc(=O)oc3cc(OCC(=O)NCc4ccccn4)ccc23)cc1	23µM*	·	-20%	?
CCN(CC)c1ccc(/C=C/c2cc(Cl)nc3ccccc23)cc1	16µM*	·	-1%	?
O=C(O)C1(c2ccccc2)CCN(S(=O)(=O)c2ccc(Br)cc2)CC1	11%	·	·	44%
Cc1ccsc1CNCC(O)c1ccccc1 (configuration not stated)	-25%	·	·	-24%
CN(C(=O)CSc1nc2ccccc2n1CC(=O)N(C)c1ccc(F)cc1)c1ccccc1	21µM*	4%	2%	18µM*
CCCc1cc(=O)oc2cc(OCC(=O)NC3CCN(Cc4ccccc4)CC3)ccc12	-4%	3%	-21%	-23%
O=C(CSc1nc2ccccc2n1Cc1ccccc1)N1CCN(c2ccc(F)cc2)CC1	-23%	-2%	7%	-14%
O=C1COc2ccc(C(=O)COC(=O)c3nc(Cl)ccc3Cl)cc2N1	-13%	2%	3%	?
Cn1c(-c2ccccc2[N+](=O)[O-])[n+](C)c2ccccc21	5.8µM*	5%	2%	13µM*
CN(C)CCNC(=O)c1c(NC(=O)c2ccccc2)sc2c1CCCC2	26µM*	·	-2%	?
CC(=O)N(Cc1ccc(F)cc1)C1=C(NCCc2ccccc2)C(=O)c2ccccc2C1=O	1.8µM*	14%	1%	1.8µM*
